Assay results reported in PMC7862700, “An all-to-all approach to the identification of sequence-specific readers for epigenetic DNA modifications on cytosine”.

Key:
Experiment in all cases: DAPPL (digital affinity profiling via proximity ligation, sequencing); 10 mM Tris-HCl pH 7.5, 50 mM NaCl, 1 mM DTT, 4% glycerol, room temperature, 30 min; GST-TFs on glutathione beads, 16-mer random dsDNA library, 0.1% formaldehyde crosslink after washing; high values mean tight binding
FLI1 = target: T1, FLI1 (Homo sapiens, UniProt Q01543 1-452); conditions: protein: recombinant; tags: N-terminal GST; dsDNA, one strand shown
T1 sequence: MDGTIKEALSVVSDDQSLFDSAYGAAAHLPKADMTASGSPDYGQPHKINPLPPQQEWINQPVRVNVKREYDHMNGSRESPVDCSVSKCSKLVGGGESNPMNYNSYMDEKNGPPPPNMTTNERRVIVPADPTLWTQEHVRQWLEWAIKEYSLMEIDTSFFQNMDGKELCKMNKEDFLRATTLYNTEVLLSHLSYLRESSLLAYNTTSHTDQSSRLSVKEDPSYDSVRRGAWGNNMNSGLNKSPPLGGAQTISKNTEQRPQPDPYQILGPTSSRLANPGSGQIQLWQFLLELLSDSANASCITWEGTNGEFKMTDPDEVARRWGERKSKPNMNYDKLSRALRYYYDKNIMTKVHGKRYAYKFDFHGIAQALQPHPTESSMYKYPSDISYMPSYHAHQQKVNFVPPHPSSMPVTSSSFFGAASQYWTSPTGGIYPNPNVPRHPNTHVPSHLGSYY
Method in brief: (§1)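 A tag-only sample was pooled with DNA-barcoded human transcription factors that had been expressed in yeast as GST fusions and captured on glutathione beads. The pools were incubated for 30 min at room temperature with 200 nmole of a random double-stranded 16-mer DNA library in Tris/NaCl/DTT/glycerol buffer, then washed, crosslinked with 0.1% formaldehyde, proximity-ligated (BsaI/T4 ligase, 1 h, 37 °C), PCR-amplified and sequenced on an Illumina NextSeq500. Binding signal is each hexamer's read frequency for a factor divided by its frequency for the tag-only sample.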

ELK1 = target: T2, ELK1 (Homo sapiens, UniProt P19419 1-428); conditions: protein: recombinant; tags: N-terminal GST; dsDNA, one strand shown
T2 sequence: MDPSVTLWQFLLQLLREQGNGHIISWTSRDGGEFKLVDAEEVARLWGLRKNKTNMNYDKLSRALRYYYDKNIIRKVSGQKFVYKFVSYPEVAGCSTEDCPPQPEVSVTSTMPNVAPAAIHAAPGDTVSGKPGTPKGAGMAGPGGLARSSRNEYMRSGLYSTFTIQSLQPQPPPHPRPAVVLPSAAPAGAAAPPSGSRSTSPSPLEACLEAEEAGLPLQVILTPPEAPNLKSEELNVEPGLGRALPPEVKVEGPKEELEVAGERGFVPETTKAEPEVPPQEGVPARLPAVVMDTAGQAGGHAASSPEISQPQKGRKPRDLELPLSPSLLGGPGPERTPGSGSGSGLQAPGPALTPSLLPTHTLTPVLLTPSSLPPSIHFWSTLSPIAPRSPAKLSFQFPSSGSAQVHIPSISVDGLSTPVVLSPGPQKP
Method in brief: as §1

GABPA = target: T3, GABPA (Homo sapiens, UniProt Q06546 1-454); conditions: protein: recombinant; tags: N-terminal GST; dsDNA, one strand shown
T3 sequence: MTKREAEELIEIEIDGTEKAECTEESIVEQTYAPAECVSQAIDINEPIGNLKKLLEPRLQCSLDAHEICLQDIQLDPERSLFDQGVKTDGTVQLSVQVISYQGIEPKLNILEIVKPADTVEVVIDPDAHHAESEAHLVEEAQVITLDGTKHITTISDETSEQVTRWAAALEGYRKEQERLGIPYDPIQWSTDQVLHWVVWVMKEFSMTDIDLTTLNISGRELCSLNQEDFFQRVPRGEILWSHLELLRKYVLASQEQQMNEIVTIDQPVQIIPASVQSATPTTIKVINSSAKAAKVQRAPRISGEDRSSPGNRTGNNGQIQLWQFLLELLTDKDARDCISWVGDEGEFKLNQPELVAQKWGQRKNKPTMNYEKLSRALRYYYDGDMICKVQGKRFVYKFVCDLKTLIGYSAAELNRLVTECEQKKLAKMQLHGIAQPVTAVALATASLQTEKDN
Method in brief: as §1

ERG = target: T4, ERG (Homo sapiens, UniProt P11308 1-479); conditions: protein: recombinant; tags: N-terminal GST; dsDNA, one strand shown
T4 sequence: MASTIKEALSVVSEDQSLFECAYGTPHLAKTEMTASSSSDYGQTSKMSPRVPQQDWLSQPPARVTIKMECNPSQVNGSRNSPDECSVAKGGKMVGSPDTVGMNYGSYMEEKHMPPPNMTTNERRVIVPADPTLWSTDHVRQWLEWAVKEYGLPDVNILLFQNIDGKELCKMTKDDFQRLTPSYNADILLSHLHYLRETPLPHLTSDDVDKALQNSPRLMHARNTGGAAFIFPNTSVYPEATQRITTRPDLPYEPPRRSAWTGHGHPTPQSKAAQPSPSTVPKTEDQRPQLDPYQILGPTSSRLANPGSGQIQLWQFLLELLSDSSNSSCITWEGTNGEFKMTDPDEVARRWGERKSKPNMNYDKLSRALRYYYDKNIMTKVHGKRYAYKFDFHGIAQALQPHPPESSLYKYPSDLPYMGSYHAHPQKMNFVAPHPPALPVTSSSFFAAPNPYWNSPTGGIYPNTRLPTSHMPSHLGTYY
Method in brief: as §1

ELF1 = ELF1 (Homo sapiens, UniProt P32519 1-619); conditions: protein: recombinant; tags: N-terminal GST; dsDNA, one strand shown
Method in brief: as §1

SPI1 = SPI1 (Homo sapiens, UniProt P17947 1-270); conditions: protein: recombinant; tags: N-terminal GST; dsDNA, one strand shown
Method in brief: as §1

SPIB = SPIB (Homo sapiens, UniProt Q01892 1-262); conditions: protein: recombinant; tags: N-terminal GST; dsDNA, one strand shown
Method in brief: as §1

ELK3 = target: T5, ELK3 (Homo sapiens, UniProt P41970 1-407); conditions: protein: recombinant; tags: N-terminal GST; dsDNA, one strand shown
T5 sequence: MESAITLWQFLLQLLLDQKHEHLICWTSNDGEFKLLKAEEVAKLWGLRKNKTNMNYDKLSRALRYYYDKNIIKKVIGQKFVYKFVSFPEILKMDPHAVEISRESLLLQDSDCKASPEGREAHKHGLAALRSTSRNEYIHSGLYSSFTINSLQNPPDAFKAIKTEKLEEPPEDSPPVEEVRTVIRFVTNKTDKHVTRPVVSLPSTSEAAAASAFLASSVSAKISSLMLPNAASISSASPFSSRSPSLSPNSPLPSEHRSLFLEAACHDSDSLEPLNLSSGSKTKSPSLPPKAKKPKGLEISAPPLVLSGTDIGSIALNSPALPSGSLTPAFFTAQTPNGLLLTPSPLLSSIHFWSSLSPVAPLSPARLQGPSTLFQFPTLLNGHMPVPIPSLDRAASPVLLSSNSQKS
Method in brief: as §1

FEV = target: T6, FEV (Homo sapiens, UniProt Q99581 1-238); conditions: protein: recombinant; tags: N-terminal GST; dsDNA, one strand shown
T6 sequence: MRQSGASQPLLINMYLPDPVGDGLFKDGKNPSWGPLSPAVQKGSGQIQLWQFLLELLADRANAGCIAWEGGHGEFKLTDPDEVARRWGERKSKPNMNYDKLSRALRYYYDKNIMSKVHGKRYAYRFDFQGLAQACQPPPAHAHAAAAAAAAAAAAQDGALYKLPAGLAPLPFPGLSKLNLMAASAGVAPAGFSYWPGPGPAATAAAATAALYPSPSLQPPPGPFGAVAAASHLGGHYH
Method in brief: as §1

ETV5 = ETV5 (Homo sapiens, UniProt P41161 1-510); conditions: protein: recombinant; tags: N-terminal GST; dsDNA, one strand shown
Method in brief: as §1

HSF1 = HSF1 (Homo sapiens, UniProt Q00613 1-529); conditions: protein: recombinant; tags: N-terminal GST; chain copies: 3; dsDNA, one strand shown
Method in brief: as §1

ELF4 = ELF4 (Homo sapiens, UniProt Q99607 1-663); conditions: protein: recombinant; tags: N-terminal GST; dsDNA, one strand shown
Method in brief: as §1

ELK4 = target: T7, ELK4 (Homo sapiens, UniProt P28324-2 1-405); conditions: protein: recombinant; tags: N-terminal GST; dsDNA, one strand shown
T7 sequence: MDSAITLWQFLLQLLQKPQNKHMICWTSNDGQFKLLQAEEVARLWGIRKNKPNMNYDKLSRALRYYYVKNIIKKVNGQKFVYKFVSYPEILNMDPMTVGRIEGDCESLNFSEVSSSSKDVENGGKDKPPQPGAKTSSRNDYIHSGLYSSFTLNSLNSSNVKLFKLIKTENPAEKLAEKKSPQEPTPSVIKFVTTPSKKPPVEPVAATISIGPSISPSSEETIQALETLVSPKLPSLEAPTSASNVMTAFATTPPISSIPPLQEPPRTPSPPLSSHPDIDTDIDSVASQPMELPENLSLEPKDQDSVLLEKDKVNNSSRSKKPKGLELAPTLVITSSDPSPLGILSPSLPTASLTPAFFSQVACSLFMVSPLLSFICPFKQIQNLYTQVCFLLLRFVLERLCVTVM
Method in brief: as §1

ETV2 = target: T8, ETV2 (Homo sapiens, UniProt O00321 1-342); conditions: protein: recombinant; tags: N-terminal GST; dsDNA, one strand shown
T8 sequence: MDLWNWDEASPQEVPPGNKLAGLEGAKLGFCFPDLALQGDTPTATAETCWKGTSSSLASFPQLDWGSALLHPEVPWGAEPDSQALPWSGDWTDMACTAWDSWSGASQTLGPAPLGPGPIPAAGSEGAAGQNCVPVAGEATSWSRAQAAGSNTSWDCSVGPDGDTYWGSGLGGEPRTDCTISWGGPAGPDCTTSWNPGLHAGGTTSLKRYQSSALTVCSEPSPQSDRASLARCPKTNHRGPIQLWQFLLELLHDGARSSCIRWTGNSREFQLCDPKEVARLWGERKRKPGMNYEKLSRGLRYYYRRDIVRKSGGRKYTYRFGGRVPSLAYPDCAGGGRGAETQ
Method in brief: as §1

ELF3 = target: T9, ELF3 (Homo sapiens, UniProt P78545 1-371); conditions: protein: recombinant; tags: N-terminal GST; dsDNA, one strand shown
T9 sequence: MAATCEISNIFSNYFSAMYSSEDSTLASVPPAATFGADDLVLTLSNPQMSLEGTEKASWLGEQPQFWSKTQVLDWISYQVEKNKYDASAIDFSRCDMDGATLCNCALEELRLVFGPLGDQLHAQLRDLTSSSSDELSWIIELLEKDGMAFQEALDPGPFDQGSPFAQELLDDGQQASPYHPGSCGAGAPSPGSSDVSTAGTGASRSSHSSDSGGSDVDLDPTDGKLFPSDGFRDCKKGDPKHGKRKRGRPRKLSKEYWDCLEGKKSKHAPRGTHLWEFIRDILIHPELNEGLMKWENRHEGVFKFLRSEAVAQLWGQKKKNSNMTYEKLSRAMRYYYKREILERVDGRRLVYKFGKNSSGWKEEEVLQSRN
Method in brief: as §1

CRX = CRX (Homo sapiens, UniProt O43186 1-299); conditions: protein: recombinant; tags: N-terminal GST; dsDNA, one strand shown
Method in brief: as §1

ETV1 = ETV1 (Homo sapiens, UniProt P50549 1-477); conditions: protein: recombinant; tags: N-terminal GST; dsDNA, one strand shown
Method in brief: as §1

EHF = target: T10, EHF (Homo sapiens, UniProt Q9NZC4 1-300); conditions: protein: recombinant; tags: N-terminal GST; dsDNA, one strand shown
T10 sequence: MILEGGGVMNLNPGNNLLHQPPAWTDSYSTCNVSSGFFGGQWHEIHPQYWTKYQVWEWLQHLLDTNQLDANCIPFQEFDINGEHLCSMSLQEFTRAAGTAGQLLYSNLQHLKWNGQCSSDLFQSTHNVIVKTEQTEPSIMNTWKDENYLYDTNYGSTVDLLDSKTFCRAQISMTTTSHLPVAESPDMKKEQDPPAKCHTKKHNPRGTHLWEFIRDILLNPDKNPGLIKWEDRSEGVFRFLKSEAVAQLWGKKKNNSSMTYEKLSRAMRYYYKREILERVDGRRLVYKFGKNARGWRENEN
Method in brief: as §1

ELF4, sequence (Q99607 whole entry): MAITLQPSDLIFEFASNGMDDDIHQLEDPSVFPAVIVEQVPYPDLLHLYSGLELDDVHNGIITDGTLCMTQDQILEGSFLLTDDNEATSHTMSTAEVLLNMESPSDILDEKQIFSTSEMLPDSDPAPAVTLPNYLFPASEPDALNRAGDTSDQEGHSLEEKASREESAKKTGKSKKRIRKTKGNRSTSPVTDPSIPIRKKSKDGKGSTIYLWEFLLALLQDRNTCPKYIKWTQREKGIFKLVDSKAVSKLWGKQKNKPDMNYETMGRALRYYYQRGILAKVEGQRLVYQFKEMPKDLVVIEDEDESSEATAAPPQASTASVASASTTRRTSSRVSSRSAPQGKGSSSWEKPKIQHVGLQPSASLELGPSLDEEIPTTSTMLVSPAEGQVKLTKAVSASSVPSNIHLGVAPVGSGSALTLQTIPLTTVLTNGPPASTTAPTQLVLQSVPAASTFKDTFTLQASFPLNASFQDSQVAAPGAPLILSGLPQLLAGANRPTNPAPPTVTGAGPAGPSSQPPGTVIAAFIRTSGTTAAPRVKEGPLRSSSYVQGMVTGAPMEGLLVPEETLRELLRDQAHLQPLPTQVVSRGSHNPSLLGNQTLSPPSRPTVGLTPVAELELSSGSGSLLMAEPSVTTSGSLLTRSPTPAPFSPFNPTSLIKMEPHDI
HSF1, sequence (Q00613 whole entry): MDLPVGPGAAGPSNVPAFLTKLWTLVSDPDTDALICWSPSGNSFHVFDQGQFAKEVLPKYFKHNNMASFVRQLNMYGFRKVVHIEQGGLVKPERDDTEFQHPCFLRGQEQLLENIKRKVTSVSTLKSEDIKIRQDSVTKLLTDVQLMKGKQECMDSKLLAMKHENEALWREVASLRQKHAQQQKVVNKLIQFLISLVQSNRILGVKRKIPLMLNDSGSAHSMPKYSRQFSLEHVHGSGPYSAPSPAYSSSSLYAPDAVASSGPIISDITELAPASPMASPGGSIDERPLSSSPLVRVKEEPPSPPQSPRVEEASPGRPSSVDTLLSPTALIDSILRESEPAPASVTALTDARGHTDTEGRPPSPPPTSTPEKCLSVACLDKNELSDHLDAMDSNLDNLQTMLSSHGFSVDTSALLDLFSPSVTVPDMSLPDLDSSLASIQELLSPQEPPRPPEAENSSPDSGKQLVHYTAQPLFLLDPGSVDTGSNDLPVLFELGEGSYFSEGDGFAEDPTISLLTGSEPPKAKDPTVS
ELF1, sequence (P32519 whole entry): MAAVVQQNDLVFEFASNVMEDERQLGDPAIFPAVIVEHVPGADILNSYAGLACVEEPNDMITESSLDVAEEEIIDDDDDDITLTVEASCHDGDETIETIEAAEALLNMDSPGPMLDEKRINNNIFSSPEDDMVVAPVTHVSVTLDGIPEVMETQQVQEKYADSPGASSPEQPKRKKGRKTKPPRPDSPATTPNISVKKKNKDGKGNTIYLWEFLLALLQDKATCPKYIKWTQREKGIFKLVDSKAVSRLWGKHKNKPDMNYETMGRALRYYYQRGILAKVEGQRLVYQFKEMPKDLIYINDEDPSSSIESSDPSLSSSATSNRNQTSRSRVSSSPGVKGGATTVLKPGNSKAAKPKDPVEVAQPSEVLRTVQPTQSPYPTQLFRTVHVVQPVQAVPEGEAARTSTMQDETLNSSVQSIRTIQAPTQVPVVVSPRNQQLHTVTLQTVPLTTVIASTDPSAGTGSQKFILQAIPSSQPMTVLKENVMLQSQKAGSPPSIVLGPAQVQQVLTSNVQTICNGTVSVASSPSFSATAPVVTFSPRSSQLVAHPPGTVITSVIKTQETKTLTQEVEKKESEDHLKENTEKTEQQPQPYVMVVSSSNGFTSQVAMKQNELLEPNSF
ETV1, sequence (P50549 whole entry): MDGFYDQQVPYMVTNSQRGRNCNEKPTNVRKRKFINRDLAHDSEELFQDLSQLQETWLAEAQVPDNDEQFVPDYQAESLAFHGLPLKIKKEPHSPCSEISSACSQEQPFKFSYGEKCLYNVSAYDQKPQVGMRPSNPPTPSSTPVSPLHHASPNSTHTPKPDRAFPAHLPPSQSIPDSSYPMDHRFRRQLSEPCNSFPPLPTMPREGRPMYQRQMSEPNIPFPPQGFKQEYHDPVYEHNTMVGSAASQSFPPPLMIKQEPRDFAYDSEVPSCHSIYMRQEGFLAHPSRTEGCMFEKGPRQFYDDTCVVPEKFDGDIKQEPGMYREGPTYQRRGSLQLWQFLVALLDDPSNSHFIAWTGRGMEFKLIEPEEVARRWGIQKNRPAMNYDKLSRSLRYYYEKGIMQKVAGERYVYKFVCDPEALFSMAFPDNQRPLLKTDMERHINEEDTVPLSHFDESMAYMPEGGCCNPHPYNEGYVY
CRX, sequence (O43186 whole entry): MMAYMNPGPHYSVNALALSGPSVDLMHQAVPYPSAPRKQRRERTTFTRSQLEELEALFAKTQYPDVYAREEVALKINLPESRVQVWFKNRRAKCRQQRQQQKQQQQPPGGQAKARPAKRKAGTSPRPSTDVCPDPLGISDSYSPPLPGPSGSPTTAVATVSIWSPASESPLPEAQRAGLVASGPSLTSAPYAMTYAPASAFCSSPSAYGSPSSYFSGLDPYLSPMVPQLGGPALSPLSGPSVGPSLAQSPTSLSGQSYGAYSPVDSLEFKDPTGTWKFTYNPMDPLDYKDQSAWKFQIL
SPIB, sequence (Q01892 whole entry): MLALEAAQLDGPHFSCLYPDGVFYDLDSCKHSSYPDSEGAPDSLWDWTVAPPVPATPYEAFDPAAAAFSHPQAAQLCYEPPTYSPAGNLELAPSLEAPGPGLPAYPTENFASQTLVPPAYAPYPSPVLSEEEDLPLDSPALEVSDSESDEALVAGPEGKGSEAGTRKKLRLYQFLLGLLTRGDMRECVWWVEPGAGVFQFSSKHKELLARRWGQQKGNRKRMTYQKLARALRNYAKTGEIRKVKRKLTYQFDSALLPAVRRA
ETV5, sequence (P41161 whole entry): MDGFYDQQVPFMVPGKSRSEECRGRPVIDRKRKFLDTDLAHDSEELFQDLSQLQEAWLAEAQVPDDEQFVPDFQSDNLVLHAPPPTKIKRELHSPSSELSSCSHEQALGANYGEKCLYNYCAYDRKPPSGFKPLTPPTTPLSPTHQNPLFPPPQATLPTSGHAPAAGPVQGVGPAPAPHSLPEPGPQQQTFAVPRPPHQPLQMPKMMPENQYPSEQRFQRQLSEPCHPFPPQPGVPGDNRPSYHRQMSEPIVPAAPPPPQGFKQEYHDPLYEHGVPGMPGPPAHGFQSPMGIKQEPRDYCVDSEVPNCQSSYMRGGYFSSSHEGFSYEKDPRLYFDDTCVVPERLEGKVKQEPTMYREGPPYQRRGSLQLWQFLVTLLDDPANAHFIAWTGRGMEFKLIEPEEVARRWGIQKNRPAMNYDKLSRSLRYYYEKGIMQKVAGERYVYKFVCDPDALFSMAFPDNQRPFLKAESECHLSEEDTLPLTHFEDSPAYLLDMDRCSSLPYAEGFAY

| Sequence | binding signal (FLI1) | binding signal (ELK1) | binding signal (GABPA) | binding signal (ERG) | binding signal (ELF1) | binding signal (SPI1) | binding signal (SPIB) | binding signal (ELK3) | binding signal (FEV) | binding signal (ETV5) | binding signal (HSF1) | binding signal (ELF4) | binding signal (ELK4) | binding signal (ETV2) | binding signal (ELF3) | binding signal (CRX) | binding signal (ETV1) | binding signal (EHF) |
| --- | --- | --- | --- | --- | --- | --- | --- | --- | --- | --- | --- | --- | --- | --- | --- | --- | --- | --- |
| CAAAGC | 1.08 fold enrichment (6-mer frequency, TF over GST control) | 1.02 fold enrichment (6-mer frequency, TF over GST control) | 1.16 fold enrichment (6-mer frequency, TF over GST control) | 1 fold enrichment (6-mer frequency, TF over GST control) | 1.17 fold enrichment (6-mer frequency, TF over GST control) | 1.03 fold enrichment (6-mer frequency, TF over GST control) | 1.04 fold enrichment (6-mer frequency, TF over GST control) | 1.1 fold enrichment (6-mer frequency, TF over GST control) | 1.14 fold enrichment (6-mer frequency, TF over GST control) | 1.05 fold enrichment (6-mer frequency, TF over GST control) | 1.04 fold enrichment (6-mer frequency, TF over GST control) | 1.05 fold enrichment (6-mer frequency, TF over GST control) | 1.24 fold enrichment (6-mer frequency, TF over GST control) | 1.09 fold enrichment (6-mer frequency, TF over GST control) | 1.03 fold enrichment (6-mer frequency, TF over GST control) | 1.3 fold enrichment (6-mer frequency, TF over GST control) | 1.08 fold enrichment (6-mer frequency, TF over GST control) | – |
| GTAATC | 1.16 fold enrichment (6-mer frequency, TF over GST control) | 1.14 fold enrichment (6-mer frequency, TF over GST control) | 1.32 fold enrichment (6-mer frequency, TF over GST control) | 1.08 fold enrichment (6-mer frequency, TF over GST control) | 1.16 fold enrichment (6-mer frequency, TF over GST control) | 1.13 fold enrichment (6-mer frequency, TF over GST control) | 1.09 fold enrichment (6-mer frequency, TF over GST control) | 1.11 fold enrichment (6-mer frequency, TF over GST control) | 1.1 fold enrichment (6-mer frequency, TF over GST control) | 1.22 fold enrichment (6-mer frequency, TF over GST control) | 1.92 fold enrichment (6-mer frequency, TF over GST control) | 1.14 fold enrichment (6-mer frequency, TF over GST control) | 1.16 fold enrichment (6-mer frequency, TF over GST control) | 1.11 fold enrichment (6-mer frequency, TF over GST control) | 1.21 fold enrichment (6-mer frequency, TF over GST control) | 3.14 fold enrichment (6-mer frequency, TF over GST control) | 1.02 fold enrichment (6-mer frequency, TF over GST control) | 1.19 fold enrichment (6-mer frequency, TF over GST control) |
